Hit rate of the full screen: of about 53,000 sequences, about 3,700 (7%) were called active.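 Rule for the calls: active = gene knockdowns whose robust z-score for IL-1 alpha signal is at least 2 or at most -2, so actives lie on both sides; inactive = the rest.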 The sample as a whole holds a higher share of actives than the screen did.

The nature of the experiment: Components of the Cytosolic LPS Sensing Pathway: Gene Identification via Genome-wide siRNA Screen.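 Note: robust z of the log signal after scaling to non-targeting control siRNA wells of the plate.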 The settings on record: RAW264.7 macrophages, IL-1a HTRF, actives lie on both sides, screened at 100 nM (by protocol), cells primed 5 h with Pam3CSK4 first. A digest of the protocol:
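RAW264.7 mouse macrophages reverse-transfected with single siRNAs (100 nM final) for 48h, primed with Pam3CSK4 for 5 hours, then transfected with LipidA for 24 hour. Supernatant IL-1a read by HTRF; values normalized to negative-control median, log-transformed robust z-scores.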
Turning to GGCAUUCUGAAAAAAUAGCTT against Rb1cc1, the z-score was -1.55 (inactive).

On to GGAUGCACUGAGGAACUCATT against Atg101, for which the z-score was -0.573 (inactive).

As to GGACAUUUUAAUGUGCUCATT against Erlin2, the z-score is 0.0602 (inactive).

As to CGAAAUGAAAACUUCCUGGTT against Mab21l1, the z-score was 0.989 (inactive).

On to GGAAGACUUUGGCUUUGAATT against Tfpt, for which the z-score is -0.165 (inactive).

Regarding “GGUGUUUAAUUGCUCACUATT against Gramd4”, the z-score was 1.13 (inactive).

Consider GGUCGUGCAUGACAACUAUTT against Itk, for which the z-score is 2.62 (active).

On to GCGCAGAAGAGGCUAUUAUTT against Asprv1, for which the z-score is -0.125 (inactive).

For the sequence GGCGGGUAGAUAUCAUGGGTT against Stn1, the z-score was 0.902 (inactive).

On to CCUGUGAAUUCAUCGUUCATT against Vps26c, for which the z-score is 2.34 (active).

Consider GGAUAAUGCUCCAUCAUAGTT against Nab1, for which the z-score is -0.419 (inactive).

GGUCUUCUGUCCAUUAGUGTT against Pigc: the z-score is 0.14 (inactive).

As for GGACAAGGAACAGAGCCUUTT against Rnf183, the z-score is -1.27 (inactive).

As to CCUUUUUUUGGUAACUCGUTT against Sox11, the z-score is -0.0308 (inactive).

For the sequence GCUUGUUGGUGGUCUCCUGTT against Spink7, the z-score was -2.28 (active).

With CCUCUGUGAUUUCAUUCUUTT against Hhip, the z-score is -0.991 (inactive).

As to GGGAAUAUGACUGAAUAUATT against Ss18, the z-score is -1.05 (inactive).

As for GCCCACGAGCCUCAUGGACTT against Sts, the z-score is -0.805 (inactive).

As for GGAAAAGCAUCAAUUGAUGTT against Abca8b, the z-score is -1.02 (inactive).

With GAGAGAGGGAAUUUGCUCCTT against Pcdhb8, the z-score was 2.6 (active).

As for GCUGUUUUAUCUCCAAUGGTT against Araf, the z-score is 1.73 (inactive).

For GGGAUAAAGAGAGACCCAATT against Flywch1, the z-score was 0.889 (inactive).

On to GGGCAAUGUUUGUCACUAATT against Akr1b10, for which the z-score is 1.55 (inactive).

Regarding GGUCACACCCAUAAACUAATT against B630019K06Rik, the z-score is -0.167 (inactive).

Turning to GGAGAUACAGGAUAUUAUUTT against Nme5, the z-score is -0.0528 (inactive).

Turning to “GCUUCGAAGCAACAUCCGATT against Rims3”, the z-score is -0.00729 (inactive).

Regarding GCACUGAACUUUGUCGAUUTT against Fam122a, the z-score was 0.325 (inactive).

GGCAAAUUAGCUAGUAUCATT against Rai2: the z-score was -2.2 (active).

Take CCAACGCGAACGAGAACUATT against C1qb: the z-score was -0.0813 (inactive).

Consider GGAGUUAAAACCAUCGUGATT against D16Ertd472e, for which the z-score is 0.725 (inactive).

GCAGAAUAUUAACCAGUGUTT against Ptp4a2: the z-score was 1.15 (inactive).

On to GCAGGUUCACGACACCAACTT against Sv2a, for which the z-score is -1.35 (inactive).

For GGCAGAAAGAUUAUGAGUUTT against Gpr171, the z-score was 2.35 (active).

Regarding GGUCUUUAGAAUUAGGCUCTT against Pml, the z-score was 0.188 (inactive).

With GGAGCACAGUCUCAUGAAUTT against A130014H13Rik, the z-score is -1.44 (inactive).

Turning to CCGUGUCAUUUGGAGAGCUTT against Ndufaf5, the z-score is -0.248 (inactive).

Take GGUCCAUUAGCUAAAUCUUTT against Mysm1: the z-score was 1.87 (inactive).

For the sequence CCUAAAUUUGAGGUAACCUTT against Zbtb21, the z-score was 0.571 (inactive).

In the case of GGACAAAGAAUCCAAAAUATT against Etv6, the z-score was 2.25 (active).

For GGAAAGUGCCAUGAAGACCTT against Dbi, the z-score was -1.42 (inactive).

GGUGUCUGGUUCAUAAAGGTT against Lcn4: the z-score was -0.344 (inactive).

In the case of GUGACCUCAUCCAGAAAAUTT against Vmn1r190-ps, the z-score is -0.613 (inactive).

For the sequence GGACAUUGCUAACUGCCUUTT against Snx16, the z-score was 2.37 (active).

In the case of GGUGAUGAAAAGAAUUGCATT against Pitrm1, the z-score was 0.417 (inactive).

As for GGAGAUCAACAGGAUUUUGTT against Gna15, the z-score is -1.35 (inactive).

Turning to GGUUGAGUGUUUGAAGUCATT against Slc38a11, the z-score is -1.9 (inactive).

Regarding GGCCGACUUGAUCAAUAACTT against Hsp90aa1, the z-score was -0.164 (inactive).

Take CCAAGUGACUUUAAGGAUGTT against Pcolce: the z-score was 0.759 (inactive).

GGUUCUCCAUACUUAUGCCTT against Prex1: the z-score was 2.97 (active).

Take GGAUCAUAAAAAGAAUCACTT against Gpr21: the z-score is 0.851 (inactive).

Regarding GCGACAUCACAAGAAUCGATT against Fancd2, the z-score is -0.979 (inactive).

As for GUUACCUCAGUGUUAUACUTT against Olfr45, the z-score is 1.7 (inactive).

Take CGAUGCUGAUGUAUCAAAGTT against Phkb: the z-score was 1.48 (inactive).

For GGGUUAUCCGUAUGUUUUCTT against Olfr557, the z-score was 0.964 (inactive).

As to GGGCAAUGUGUUUAUGUAUTT against Tmem30a, the z-score is -0.264 (inactive).

In the case of GCCGACUGGUUAAAUACAUTT against Nme3, the z-score is 5.79 (active).

In the case of GGUAUGGUUUCUAUAACAATT against Arsj, the z-score was 0.814 (inactive).

On to GCUGCACAAGUGAUAUCCGTT against Trim26, for which the z-score was 0.397 (inactive).

GGAAAACAAACCACAGCCATT against Tpbpa: the z-score is -2.66 (active).

For the sequence GGCAUUCCAGAGAAAGCGUTT against F3, the z-score was -1.33 (inactive).

In the case of GCAUAUGGCACCACAUUGUTT against Psg25, the z-score is 0.0646 (inactive).

Take GGAAUAACAGCCUUGUAUUTT against Slc25a15: the z-score was -0.145 (inactive).

In the case of GGAGCAUCUCAAACCUUCATT against Lancl3, the z-score was -3.8 (active).

Turning to GCUCAAACACUUACACACUTT against Alcam, the z-score was -0.616 (inactive).

Regarding GGUUUCAUGAAAGAGGAGCTT against Cbs, the z-score was -0.926 (inactive).

GGACAGCUCUCUCCAUACATT against Tlr9: the z-score is 0.653 (inactive).

Take CCAUCUCAUCCCACGACACTT against Mrgprx1: the z-score is -0.334 (inactive).

Consider GGAAUUCAUUGCUAUUAUGTT against Cetn3, for which the z-score is 2.12 (active).

With GCCAGUUCAUACAAGAGGGTT against Zfp946, the z-score is 0.623 (inactive).

Consider CCGAAGGAUUGAAGAGCCUTT against Trnt1, for which the z-score was 0.746 (inactive).

In the case of GGUUAUUAUGACCAAGAAATT against Sf3b1, the z-score is -2.71 (active).

As for “GGACUUCACAAUCUCUUUCTT against Hck”, the z-score is -0.11 (inactive).

In the case of GGUGUUGAGUUCAAGUCUATT against Dennd11, the z-score is -0.468 (inactive).

Consider GGCCCUAGAUAUUGAUUUUTT against Rbp2, for which the z-score is -0.338 (inactive).

Regarding GCAUAUGGAUAAGAUUGUUTT against Efr3a, the z-score was -0.363 (inactive).

Turning to GCCGAGUCUCAGCUUGUAATT against Dnajc3, the z-score was 0.258 (inactive).

GGCGUAACCUAACAUGGGATT against Clec1b: the z-score was -1.35 (inactive).

Consider GCUCCUAGUGUUUUUGUGGTT against Rplp0, for which the z-score is -2.91 (active).

For the sequence GGGAUGUAUUUCAACAACUTT against Wwox, the z-score is 0.0276 (inactive).

As to AUGUAUUGAGUCAGGCAUCTT against Olfr243, the z-score is 2.32 (active).

Take CGGUAAACUGGUUUUACUUTT against Otulin: the z-score was 1.8 (inactive).

As to GCCAUUGACUGUACAGGUUTT against Taar4, the z-score was 0.74 (inactive).

Take GGGUUUCUUACUGAAGAAATT against Mindy2: the z-score was -1.43 (inactive).

Take GGUCUUCCAAGAAAAAGGCTT against a: the z-score was 1.07 (inactive).

As for GGAAAUCAGAGCUGAGUUATT against Ankrd6, the z-score is 0.0763 (inactive).

In the case of GCAUACCAUCUUAUUUUGGTT against Sptlc1, the z-score is 0.159 (inactive).

Regarding GGAAAUGAACUCAUAGCCATT against Olfr121, the z-score was 0.0495 (inactive).

As to CGAGCUUUGAAAGUUUAAUTT against Pcsk2, the z-score is 0.591 (inactive).

As to GGAGAAAAUCAAACCAGAUTT against Ddx19b, the z-score was 0.823 (inactive).

Turning to GGUCAUUGGCACCAACAAGTT against Tgfbi, the z-score was -0.722 (inactive).

Regarding GCAGGGAUCUGGAUUUAAUTT against Arf5, the z-score was 3.37 (active).

In the case of GCUCCACAAGAUGUAAAGGTT against Il21, the z-score is 0.11 (inactive).

For GGUUCAAAGGUGAUGGUGUTT against Dab2, the z-score was 0.273 (inactive).

CCAUUGAAAAACUGGACAGTT against Olfr1463: the z-score is 3.26 (active).

Regarding CCGUUGUAUAUACCAGUAUTT against Syt1, the z-score is 0.218 (inactive).

For the sequence GGCAGUUUUUGGACUGUCCTT against Olfr556, the z-score is -0.21 (inactive).

With CCUGAUACCCAAAGACUCATT against Dnaic1, the z-score was -1.38 (inactive).

As to CCGAAAAAUAUGUUUUCCGTT against Mettl4, the z-score was 2.87 (active).

With GCGAAUUACUAUGUACCUATT against Sqor, the z-score was 1.75 (inactive).

Take GGGUCUUAUCUCGAUGAGGTT against Flt3l: the z-score was -0.199 (inactive).

Consider GGAGGAAAAGGCAAUCGUUTT against Mtg2, for which the z-score was 0.359 (inactive).

On to GGACAUGACUCUAAAAAAATT against Slc44a3, for which the z-score was 4.43 (active).

Consider GCUAAUAGCCUGCCUAAGGTT against Plekhj1, for which the z-score is 1.35 (inactive).

Turning to GGAUGACGAAGCCUAUGAUTT against Nacc2, the z-score is -1.16 (inactive).

For GGUGACAAUAAAUUUGGAUTT against Tmem143, the z-score is 1.09 (inactive).

Turning to GGUAACAAGAGGUCUAGCATT against P2ry1, the z-score is 3.66 (active).

With GGAGAUCCAAGAGAAAUUUTT against Csf3r, the z-score was 1.18 (inactive).

The values above are taken from PubChem BioAssay AID1508600 (Functional Genomics Laboratory (NCATS/FGL), 2020).
